# Data: PubChem BioAssay AID686978 (National Center for Advancing Translational Sciences (NCATS), 2013)
# Where “and” joins values, the source holds several entries; their conditions need not be identical. Equal values may be shown once. In all, about 420,000 compounds went through this assay and about 64,000 (15%) were called active. Inconclusive results (about 27%) are left out. Not all results are given here. Values without a mark were called inactive. Calls come from the whole dose curve; as a rule, active = well fitted inhibition curve with a large enough effect; inconclusive = small, poorly fitted or top-dose-only effect; inactive = flat fitted curve, though single readings scatter.
# Experiment: qHTS for Inhibitors of human tyrosyl-DNA phosphodiesterase 1 (TDP1): qHTS in cells in absence of CPT; note: nearly all actives have a fitted effect of over 55% in size
# Details: DT40 Tdp1-/- hTDP1 cells, no CPT, ATP luminescence, 48 h; activity change, negative = growth inhibition: at 46.2 µM (top of the series)
# In short: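 Luminescent ATP content (CellTiter-Glo) served as the growth readout. Knockout chicken DT40 cells expressing human TDP1 were exposed to compounds without camptothecin for a minimum 48 hr at 37 °C.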
# % is set by controls: 0 for no effect and ±100 for the full control effect; potency is the fitted concentration of half-maximal effect.
SMILES,"activity change, negative = growth inhibition [%]",Potency
Clc1ccc2nc(-c3ccccc3)nc(C(Cl)Cl)c2c1,,0.366 µM (active)
CCOC(=O)C1CCN(C(=O)Cc2c(C(=O)O)[nH]c3ccccc23)CC1,2.54,
COc1ccc(NC(=O)CCCC2CCCCC2)c(OC)c1,-16.4,
COc1ccc(NC(=O)CCNC(=O)Cn2cnc3sc4c(c3c2=O)CCCC4)cc1OC,-4.24,
Cc1ccc(SCC(=O)c2cc(C)c(OC(=S)N(C)C)c(C)c2)cc1,,18.4 µM (active)
CCCOc1ccc(C(=O)NCCc2ccccc2)cc1,-5.72,
O=C(N[C@@H]1C/C=C\C[C@@H](CC(=O)N(CCO)Cc2ccccc2)C(=O)N[C@H](Cc2ccccc2)COC1=O)OCC1c2ccccc2-c2ccccc21,,4.61 µM (active)
CCOC(=O)c1cccc(NS(=O)(=O)c2cc(-c3cnc(C)o3)ccc2OC)c1,,6.51 µM (active)
Cc1ccc(-c2csc(NC(=O)c3cnccn3)n2)cc1C,-9.21,
COc1ccc(OCCCC(=O)Oc2ccc(OC)cc2)cc1,-13,
Nc1nc(SCc2ccc([N+](=O)[O-])cc2)c2ncn(C3OC(CO)C(O)C3O)c2n1 (centres undefined),-26.2,
Cc1nc2ccc(NC(=O)c3cccc(S(=O)(=O)N4CCOCC4)c3)cc2s1,,20.6 µM (active)
S=C(NCCc1ccccc1)N1CCCCC1,14.3,
CSc1nc2ccccc2cc1/C=C(\C#N)c1ccc(Cl)cc1Cl,-23.3,
CCOC(=O)CNC(=O)/C(=C\c1ccc(F)cc1)NC(=O)c1ccccc1,-0.762,
CN(C)c1nc2n(c(=O)n1)CCO2,-3.42,
Cc1ccc(NC(=O)c2ccn(C(=O)Nc3ccccc3)n2)c(C)c1,-5.12,
O=c1[nH]n(-c2ccc([N+](=O)[O-])cc2)c(=O)c2ccccc12,,inactive
CC(=O)Nc1ccc(S(=O)(=O)Nc2ccc(N3CCOCC3)c(F)c2)cc1,-29.2,
COc1ccccc1NC(=O)CN1C(=O)c2ccccc2Sc2ccc(C(=O)N3CCCC3)cc21,-29.9,
CCCNC(=O)c1ccc(N2CCC3(CC2)CC(c2cccc(Br)c2)=NO3)c(NC(=O)c2ccco2)c1,,6.51 µM (active)
CC(C)NC(=O)CCCn1c(=S)[nH]c2cc3c(cc2c1=O)OCO3,-20.5,
O=S(=O)(NC1CCCCC1N1CCC(O)CC1)c1ccc(Cl)cc1 (centres undefined),16.4,
O=S(=O)(NCCCN1CCOCC1)c1ccc(F)c(Cl)c1,17.3,
CC1Cc2[nH][nH]c(=O)c2C(C2CCCC2)O1 (centres undefined),-27.8,
O=S(=O)(Nc1cccc(-c2ccc(N3CCOCC3)nn2)c1)c1ccc(Cl)c(Cl)c1,-20.1,

SMILES,"activity change, negative = growth inhibition [%]",Potency
O=C(Nc1cc(-c2nc3ccccc3o2)ccc1Cl)c1cc([N+](=O)[O-])ccc1N1CCOCC1,-23.6,
Cc1ccc2c(c1)C1CN(C)CCC1N2C(=O)c1ccccc1NS(=O)(=O)c1ccc(F)cc1C (centres undefined),-20.2,
Cc1ccccc1C(=O)NCCN=C1NS(=O)(=O)c2ccccc21,17.6,
CC(C)=N/N=C1/NC(=O)C(Cc2ccccc2)S1 (centres undefined),14,
COc1ccc(NC(=O)CSc2nc(NS(=O)(=O)c3ccc(C)cc3)cc(=O)[nH]2)cc1,-23.2,
COc1ccc(Cc2nnc(NC(=O)Cc3cccs3)s2)cc1,-1.02,
COc1ccc(C(=O)OCc2cc(=O)n3ccsc3n2)cc1F,-17.5,
O=C1NC[C@@H](Cc2ccc(O)cc2)N(CCc2cccc(F)c2)C1=O,-8.23,
O=C(COC(=O)c1cc2c(s1)CCCC2)NCc1ccccc1Cl,-5.8,
COc1cccc(N2CC(NC(=O)/C=C\c3ccccc3)CC2=O)c1 (centres undefined),-25.4,
Cc1ccc(NC(=O)C(c2ccccc2)N2CCN(C(=O)c3ccco3)CC2)cc1 (centres undefined),12.8,
CCCS(=O)(=O)NCc1c(C)ncc2c1CCN(C(=O)c1ccc(F)c(F)c1)C2,2.82,
CC(C)OCCCNC(=O)C1CC(=O)N(C2CCCCCCC2)C1 (centres undefined),-2.8,
Cc1cc(C)cc(NC(=O)Cc2csc(C)n2)c1,-0.897,
O=C(CC(=O)N/N=C\c1ccc(F)cc1)NCCc1ccccc1,-3.12,
Cc1ccc(/C=C/C(=O)OCC(=O)Nc2cccnc2Cl)cc1,6.96,
CN1c2ccc([N+](=O)[O-])cc2C(C)(C)C12C=Cc1cc(C(=O)O)ccc1O2 (centres undefined),13.4,
CSc1ccc(C#N)cc1NC(=O)c1ccc(Cl)cc1,-21.7,
CN1CCn2cnc(C(=O)NCC(=O)OC(C)(C)C)c2C1=O,3.77,
Cn1c(=O)c2c(nc(NCc3ccccc3)n2CC(N)=O)n(C)c1=O,-17.3,
NC(=O)COc1ccccc1C(=O)NC12CC3CC(CC(C3)C1)C2,-16.2,
CC(C(=O)Nc1ccccc1-c1ccccc1)N1CCOCC1 (centres undefined),-21.9,
Cc1cc(NC(=O)c2ccc(F)cc2)ccc1NC(=O)c1ccco1,-27.6,
Cc1cc(Nc2ccccc2)n(CCC#N)n1,-13.7,
CCOC(=O)N1CCN(C(=O)c2cc3c(ccc4ccccc43)oc2=O)CC1,-24.1,
NS(=O)(=O)c1cccc(NC(=O)COC(=O)c2cc([N+](=O)[O-])ccc2N2CCCC2)c1,-4.81,

SMILES,"activity change, negative = growth inhibition [%]",Potency
CCOc1ccc(NC(=O)c2ccc(NC(=O)COC(=O)c3ccc(NC(=O)CC#N)cc3)cc2)cc1,-0.473,
CCOCCCNC(=O)C1(O)c2cc(Br)ccc2NC(=O)N1c1ccc(C)c(C)c1 (centres undefined),10.1,
O=C(NCC1CCCO1)c1cc2c([nH]c3ccccc32)c(-c2ccc(F)cc2)n1 (centres undefined),,1.84 µM (active)
CCCCCC1CCC(c2nnc(SCC(C)=O)o2)CC1 (centres undefined),-4.37,
CC1CCCCC1NC(=O)Cn1cnc2c1c(=O)n(C)c(=O)n2C (centres undefined),2.55,
COc1cccc(NC(=O)CN2C(=O)c3ccccc3Sc3ncccc32)c1,,18.4 µM (active)
COc1ccc(CCNS(=O)(=O)c2cccc3cccnc23)cc1OC,5.97,
CCOC(=O)C(Cc1ccccc1)NC(=O)CCC(=O)c1ccc(OC)cc1 (centres undefined),-4.08,
Fc1ccc(-c2ccc(CNCc3ccccn3)o2)cc1Cl,,20.6 µM (active)
O=C(CC12CC3CC(CC(C3)C1)C2)NCc1ccco1,-0.431,
COc1ccccc1-c1c(C#N)c(N)nc2c1CCC2,-24.4,
CCC(=O)c1ccc(N2CCN(C(=O)c3cc([N+](=O)[O-])ccc3F)CC2)c(F)c1,,16.4 µM (active)
N#Cc1nc(/C=C/c2ccc(F)cc2)oc1NC1CCCCC1,-30,
COc1ccc(NS(=O)(=O)c2ccc(NC(=O)C(C)(C(F)(F)F)C(F)(F)F)cc2)nn1,6.95,
Cn1c(CCc2ccccc2)nnc1SCC(N)=O,-18.3,
CC(Oc1ccc2c(-c3ccccc3)cc(=O)oc2c1)C(=O)NC(Cc1c[nH]c2ccccc12)C(=O)O (centres undefined),,inactive
O=C(CN1C(=O)/C(=C\c2ccc(C(F)(F)F)cc2)Sc2ccccc21)NCc1ccco1,,13 µM (active)
CCOc1ccc(CNC(=O)C2CCCN(S(=O)(=O)N(CC)c3ccc(OCC)cc3)C2)cc1 (centres undefined),,20.6 µM (active)
COc1ccc(Nc2ncc(C(=O)N3CCN(c4ccccc4OC)CC3)c3ccccc23)cc1,,25.9 µM (active) and 5.8 µM (active)
CC(C)(C)CC(=O)Nc1nc(C(N)Cc2ccc(C(F)(F)F)cc2)cs1 (centres undefined),,16.4 µM (active)
CCOC(=O)c1nnn2c1nc(N1CCN(c3ccccc3)CC1)c1ccccc12,,14.6 µM (active)
NC(=O)C1CCN(C(=O)c2ccc3c(=O)n(Cc4cccc(Br)c4)c(=S)[nH]c3c2)CC1,-19.8,
O=C(c1ccccc1)N1CCN(c2cc(-c3ccccc3)nc3cc(-c4cccc(Cl)c4)nn23)CC1,,14.6 µM (active)
CN(C)S(=O)(=O)c1cccc(C(=O)Nc2cccnc2)c1,-5.49,
S=C(Nc1cccc(Cl)c1)Nc1ccc2c(c1)OCCO2,-15.8,
COc1ccc(N2C(=O)CN=C2Nc2cccc(C)c2C)cc1OC,-5.08,

SMILES,"activity change, negative = growth inhibition [%]",Potency
COc1cc(CNCc2ccc3c(c2)OCO3)c([N+](=O)[O-])cc1OC,-21.4,
FC(F)(F)c1nc(-c2ccccc2)ncc1-c1nnnn1-c1ccccc1,,16.4 µM (active)
CC(=O)Nc1ccc(S(=O)(=O)N2CCN(CCCOc3cc(C)ccc3C)CC2)cc1,,18.4 µM (active)
CCOc1ccc2[nH]c(=O)c(CN(CCCO)C(C)=O)cc2c1,-0.77,
C=CCn1nc(C(=O)OCC)cc1-c1sc(NC(=O)c2ccccc2)nc1C,,20.6 µM (active)
NC(=O)CSc1c[nH]c2ccccc12,-5.76,
COC(=O)c1oc2ccc(Br)cc2c1NC(C)=O,-24.5,
CCN(CC)CCNC(=O)CCCCCn1c(=O)[nH]c2cc(C(=O)OC)ccc2c1=O,-16.1,
Cc1ccsc1C(=O)NCCc1ccco1,-9.2,
Cc1cc(C(=O)OCC(=O)Nc2ccc(F)c(F)c2)c(C)o1,-2.49,
COc1ccc(O)c(C=Nc2cc(C)on2)c1,0.215,
COc1cc(OC)c(/C=C/c2ccnc3ccccc23)c(OC)c1,,8.91 µM (active)
C/C(CC(=O)NC(C)(C)C)=N\NC(=O)c1ccco1,3.84,
CCCCN(C)c1ccc([N+](=O)[O-])cc1,-12.2,
OCCCNC(c1ccccc1)c1ccc(O)cc1 (centres undefined),-10,
O=C(NC(=S)Nc1ccccc1C(=O)O)c1ccc(-c2ccc(Br)cc2)o1,-10.9,
COc1ccc(N2CCN(S(=O)(=O)c3cc4c5c(c3)C(C)C(=O)N5CCC4)CC2)cc1 (centres undefined),-23.2,
COc1cccc(/C=C/C(=O)OCC(=O)N2CCCc3ccccc32)c1,1.84,
COc1ccc(CCNC(=O)COc2cc(C)cc3oc(=O)c(C)c(C)c23)cc1OC,-14.7,
COc1cc(OC)cc(C(=O)NCCCn2ccnc2)c1,12.1,
O=C(C1=C(O)C(=O)N(Cc2ccccc2)C1c1cccnc1)c1ccco1 (centres undefined),8.79,
O=c1cc(-c2ccccc2)[nH]c2cc(F)ccc12,,1.03 µM (active)
O=C(NCCN1CCOCC1)c1c(F)c(F)c(F)c(F)c1F,16.8,
Cc1c(Cl)cccc1NC(=S)N(Cc1ccccc1)Cc1cccnc1,-1.9,
O=C(NCc1ccco1)/C(=C/c1ccco1)NC(=O)c1ccccc1,-12.2,
O=C1CCCC2=C1C(c1cccs1)CC(=O)N2c1ccc(F)cc1 (centres undefined),-1.99,
